# Source: PubChem
# GSIS activator: primary screen for activators of insulin secretion dependent on glucose, INS-1E cells, GLuc reporter luminescence. activation, % at 16.6 µM. 0.61% of 370,000 active. INS-1E GLuc reporter insulin secretion, 2-3 h. AID 743287;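 active = lowest replicate activation of at least 40%, so every replicate reaches that level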;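 also: 0% = median of neutral control wells and 100% = median of IBMX positive control wells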
# PGC1a acetyl inh: modulators of PGC1a acetylation; 0.17% of 350,000 active; inhibition, % at 15.6 µM; U2OS PGC1a acetylation, AlphaScreen anti-acetyl-lysine; with virally co-expressed GCN5 acetyltransferase;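 active = every replicate shows inhibition of at least 40%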;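 also: 0% = neutral control wells and 100% = positive control wells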
# ERAP1 HTS inh: inhibitors of human ERAP1 aminopeptidase | recombinant ERAP1, Leu-AMC fluorescence, 60 min | 0.15% of 340,000 active | Q9NZ08 | AID 652197 | inhibition, % at 10.7 µM;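 active = mean replicate inhibition of at least 30%, or all replicates individually reaching that 30% level; inactive = mean below 30% and not every replicate reaching it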;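 also: 0% = neutral control wells and 100% = L-leucinethiol positive control wells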
# Target sequence (Q9NZ08 whole entry, looked up): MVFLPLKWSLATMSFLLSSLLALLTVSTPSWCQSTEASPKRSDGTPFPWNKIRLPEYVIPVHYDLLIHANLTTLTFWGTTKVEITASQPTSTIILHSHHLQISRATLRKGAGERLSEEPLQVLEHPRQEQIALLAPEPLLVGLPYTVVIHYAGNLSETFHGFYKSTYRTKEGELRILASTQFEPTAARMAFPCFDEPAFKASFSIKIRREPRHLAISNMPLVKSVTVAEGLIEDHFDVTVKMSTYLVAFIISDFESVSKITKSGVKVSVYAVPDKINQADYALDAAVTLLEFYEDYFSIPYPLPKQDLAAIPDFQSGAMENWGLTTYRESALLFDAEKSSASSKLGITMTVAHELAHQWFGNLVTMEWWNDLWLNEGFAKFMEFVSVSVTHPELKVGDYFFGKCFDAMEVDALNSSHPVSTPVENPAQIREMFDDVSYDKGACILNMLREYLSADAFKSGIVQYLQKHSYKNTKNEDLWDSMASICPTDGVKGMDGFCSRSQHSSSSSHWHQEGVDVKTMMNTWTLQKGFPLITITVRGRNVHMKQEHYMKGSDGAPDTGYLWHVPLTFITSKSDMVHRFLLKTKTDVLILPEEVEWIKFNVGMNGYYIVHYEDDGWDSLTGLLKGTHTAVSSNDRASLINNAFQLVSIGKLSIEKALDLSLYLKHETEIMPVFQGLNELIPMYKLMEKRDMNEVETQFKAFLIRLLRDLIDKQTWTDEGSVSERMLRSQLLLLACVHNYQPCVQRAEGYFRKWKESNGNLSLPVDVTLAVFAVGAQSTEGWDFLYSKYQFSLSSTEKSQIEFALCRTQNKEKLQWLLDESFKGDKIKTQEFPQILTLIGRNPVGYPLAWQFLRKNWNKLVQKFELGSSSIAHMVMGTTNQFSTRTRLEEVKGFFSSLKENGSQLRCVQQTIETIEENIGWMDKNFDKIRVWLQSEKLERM
# Ecoli rRNA inh: selective bacterial rRNA inhibition in E. coli. E. coli WT GFP vs humanized-ribosome RFP mutants, fluorescence, 24 h; stronger effect = lower value; DMSO median 0, no signal -100. 1.6% of 350,000 active. GFP signal change (wild-type ribosome), % (test concentration not listed);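 active = significant combined selectivity score with lowered wild-type GFP, culture density cut under 30%, mutant RFP and density less affected; inactive = any of these conditions unmet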
# DENV2 CPE rescue: protects cells from dengue virus 2 cytopathic effect | CPE inhibition, % at 9.99 µM | 1.7% of 350,000 active | AID 651640 | DENV2-infected cells, cytopathic effect rescue, plate reader; in the data active = CPE inhibition above about 20%, passing the limit was not always enough; tested in BHK-21 cells;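 also: 0% = median of neutral control wells and 100% = median of positive control wells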
# CaV13 ICDI inh: Disruptors of the CACNA1D IQ motif to Ca2+-dependent inactivation inhibitor domain association, primary screening, Förster resonance energy transfer in intact living …; 0.098% of 340,000 active; AID 743397; HEK cells, CFP/YFP FRET ICDI-IQ, plate reader, 10 min; percent FRET-ratio fall versus neutral wells; inhibition, % at 12.3 µM;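 active = mean replicate inhibition of at least 30% and at least 1% of replicates passing that level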;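 also: 0% = median of the neutral control wells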
# Starred values were filed as active, the others as inactive; ? = inconclusive; / = not tested or not shown. A selection: hits, their analogues and other compounds. The true share with any hit is near 3.2%.
SMILES,GSIS activator,PGC1a acetyl inh,ERAP1 HTS inh,Ecoli rRNA inh,DENV2 CPE rescue,CaV13 ICDI inh
C[C@@H]1CN([C@@H](C)CO)C(=O)c2c(c3ccccc3n2C)-c2ccccc2CO[C@H]1CN(C)CC1CC1,-6,-23,-7,6,2,/
CNC[C@H]1Oc2c(NS(=O)(=O)c3ccc(Cl)cc3)cccc2C(=O)N([C@@H](C)CO)C[C@@H]1C,9,2,3,3,94*,/
O=C([C@@H]1[C@@H](CO)[C@@H]2Cn3c(ccc(-c4ccc(F)cc4)c3=O)[C@H]1N2)N1CCCCC1,5,/,0,1,-4,/
O=C(N[C@H]1CC[C@H](CC(=O)N2CCOCC2)O[C@@H]1CO)c1ccc2c(c1)OCO2,1,-9,1,2,?,/
CNC(=O)C[C@H]1CC[C@@H]2[C@@H](COc3ccc(NC(=O)c4ccccc4Cl)cc3C(=O)N2C)O1,1,-5,-1,0,31*,/
CC(=O)N(CCC(c1ccco1)C(C)C)Cc1ccc(Cl)cc1 (stereo unspecified),/,-7,-6,/,-6,-39
COc1ccc(C(=O)N2CCNC(=O)C2CC(=O)Nc2cccc(Cl)c2Cl)cc1 (stereo unspecified),-9,/,-4,2,89*,-6
O=C(Oc1ccc(F)cc1)c1ccc2c(=O)n3c(nc2c1)CCC3,2,/,32*,0,-8,-15
Cc1ccccc1S(=O)(=O)NCC[C@H]1CC[C@H](NC(=O)C2CCC2)[C@@H](CO)O1,5,-8,-3,5,-8,/
CCCNC(=O)N1C[C@H](C)[C@H](OC)CN(C)C(=O)c2ccc(NC(=O)CCC)cc2OC[C@H]1C,13,-3,1,1,6,/
C[C@H]1CN([C@@H](C)CO)C(=O)c2cc(N(C)C)ccc2O[C@H]1CN(C)S(=O)(=O)c1ccccc1,13,-7,-1,-1,31*,/
Cn1nc(C(F)(F)F)c(-c2ccc(Br)cc2)c1NC(=O)c1ccco1,-19,/,-2,-32*,0,-14
CCOc1ccccc1N(CC(=O)Nc1ccccc1F)S(=O)(=O)c1ccccc1,-4,-19,-1,-19*,-8,-2
Clc1ccc(/C=C/c2nc3ccccc3[nH]2)cc1,/,7,/,/,/,-5
C[C@H]1CN([C@@H](C)CO)S(=O)(=O)c2ccc(-c3ccccc3)cc2O[C@H]1CN(C)C,-3,-10,-4,3,-5,/
O=C(Nc1nc2ccc(F)cc2s1)C1=COCCO1,5,/,6,-20*,-4,-16
Cc1cc(Br)cn2c(Cc3cccc(F)c3)c(-c3ccc(Cl)cc3)nc12,-47,9,-3,-32*,-12,-5
O=C(N/N=C/c1ccncc1)c1ccc(COc2cccc3cccnc23)cc1,4,2,4,-28*,-7,-7
O=C1c2ccccc2C(=O)N1CC(=O)N1c2ccccc2Sc2ccc(C(F)(F)F)cc21,8,13,1,6,35*,-5
CCOC(=O)c1[nH]cnc1C(=O)N[C@@H](C)c1ccccc1,16,/,-2,8,6,-3
COc1nc(-c2ccc(C)cc2)ccc1-c1noc(-c2cccnc2)n1,/,7,/,/,/,-4
Cc1noc(C)c1NC(=O)Nc1ccc2c(c1)C(=O)N([C@@H](C)CO)C[C@@H](C)[C@H](CN(C)Cc1ccc3c(c1)OCO3)OCCCC[C@H](C)O2,1,9,/,1,1,/
C[n+]1ccc(/C=C/c2cccs2)cc1,-1,6,53*,21,-1,-2
CCOc1ccc(-c2nc(CSc3nnc(N)s3)cs2)cc1OC,57*,25,/,/,/,/
COc1cccc(CNC(=O)C[C@@H]2C=C[C@@H](NC(=O)C3CCOCC3)[C@H](CO)O2)c1,-12,4,-1,0,5,/
SMILES,GSIS activator,PGC1a acetyl inh,ERAP1 HTS inh,Ecoli rRNA inh,DENV2 CPE rescue,CaV13 ICDI inh
O=[N+]([O-])c1ccc2c(c1)/C(=N\O)c1ccccc1-2,9,-17,/,-28*,1,-2
Cc1nn(CC(O)COc2ccc3c(c2)CCC3)c(C)c1Br (stereo unspecified),/,13,/,/,/,-5
Cc1onc(-c2ccccc2)c1C(=O)Nc1ccc(OC(C)C)cc1,-12,11,/,-3,1,20
BrC(/C=N/N1CCN(Cc2ccccc2)CC1)=C/c1ccccc1,/,-7,1,-42*,3,-16
Cc1cc(N2CCN(C)CC2)n2nc(-c3ccc(Cl)cc3)nc2n1,/,/,2,10,35*,-19
O=C(Nc1cccc(S(=O)(=O)Nc2ccc(Cl)cc2)c1)c1ccc(Cl)nc1,-32,/,-5,-36,12,-1
CCOc1cc(CNc2ccc(OC)cc2)cc(Br)c1OCC(=O)NC(C)(C)C,-22,-19,-1,-25*,/,-7
COc1cc(C(=O)NC(=S)N(C)Cc2ccccc2)cc(OC)c1OC,-2,6,0,13,-2,3
O=C(CN1CCOCC1)N1CCCCN2[C@H](CO)[C@@H](c3ccc(-c4ccccc4)cc3)[C@H]2C1,16,9,1,4,54*,/
CCC(=O)Nc1ccc2c(c1)OC[C@@H](C)N(C(=O)CC1CC1)C[C@H](C)[C@H](OC)CN(C)C2=O,-4,2,-2,1,17,/
COc1cccc(S(=O)(=O)N[C@H]2C=C[C@@H](CC(=O)NCc3ccccc3)O[C@H]2CO)c1,9,4,-3,0,-6,/
Cc1noc(C)c1NC(=O)Nc1ccc2c(c1)C(=O)N([C@@H](C)CO)C[C@@H](C)[C@@H](CN(C)Cc1ccc(Cl)c(Cl)c1)OCCCC[C@@H](C)O2,-15,14,-3,-9,30*,/
